Screens deposited in PubChem BioAssay by Johns Hopkins Ion Channel Center.
KCNQ2 inh: KCNQ2 (rat) channel inhibition. O88943. CHO-K1 KCNQ2, FluxOR thallium flux, 20 min; active compounds read low. B-score at 10 µM. 1.1% of 310,000 active. AID 2156;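 active = fluorescence ratio B-score at most minus 3 library SDs, with starting brightness B-score within 2 library SDs, cut at about -5.5 in these data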
Target sequence (O88943 whole entry, looked up): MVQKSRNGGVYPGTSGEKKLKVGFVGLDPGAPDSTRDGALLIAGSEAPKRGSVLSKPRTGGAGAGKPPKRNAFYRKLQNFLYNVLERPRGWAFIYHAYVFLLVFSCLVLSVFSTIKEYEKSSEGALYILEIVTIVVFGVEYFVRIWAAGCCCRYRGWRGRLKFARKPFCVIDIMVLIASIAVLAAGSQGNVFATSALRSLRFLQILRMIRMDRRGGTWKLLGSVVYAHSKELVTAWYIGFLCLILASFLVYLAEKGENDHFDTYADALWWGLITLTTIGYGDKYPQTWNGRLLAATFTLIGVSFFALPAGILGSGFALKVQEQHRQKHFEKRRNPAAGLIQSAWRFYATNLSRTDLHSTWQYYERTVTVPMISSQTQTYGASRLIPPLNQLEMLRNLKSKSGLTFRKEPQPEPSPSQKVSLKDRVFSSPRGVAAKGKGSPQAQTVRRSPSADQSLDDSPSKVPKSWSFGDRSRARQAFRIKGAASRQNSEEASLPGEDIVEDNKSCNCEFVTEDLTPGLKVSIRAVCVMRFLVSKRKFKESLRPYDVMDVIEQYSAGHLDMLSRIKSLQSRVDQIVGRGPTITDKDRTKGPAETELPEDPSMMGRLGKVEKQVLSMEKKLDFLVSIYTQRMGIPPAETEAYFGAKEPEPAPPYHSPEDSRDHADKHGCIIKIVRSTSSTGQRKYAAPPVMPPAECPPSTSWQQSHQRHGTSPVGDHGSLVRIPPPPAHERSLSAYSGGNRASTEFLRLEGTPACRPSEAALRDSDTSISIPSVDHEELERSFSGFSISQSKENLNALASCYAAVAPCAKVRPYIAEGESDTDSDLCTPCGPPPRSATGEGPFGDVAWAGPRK
KCNQ2 enhance: KCNQ2 (rat) channel potentiation | O88943 | CHO-K1 KCNQ2, FluxOR thallium flux fluorescence; active compounds read high | B-score at 10 µM | 0.54% of 310,000 active;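 active = fluorescence ratio B-score at least 3 SD of library B-scores, with initial fluorescence B-score within 3 of them, cut at about 5.3 in these data; same plate scores as AID 2156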;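 note: B-score of peak minus minimum over baseline fluorescence ratio after K+ and Tl+ stimulus; positive B-score means potentiation of KCNQ2 with more thallium influx and brighter signal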
Kir21 conf inh: confirmation of mouse Kir2.1 potassium channel inhibitors | shares compounds with KCNQ2 enhance | Tl flux remaining, % of negative control (active compounds read low), % at 10 µM | 41% of 2,300 active | Kir2.1-expressing cells, FluxOR thallium flux fluorescence; active compounds read low | AID 2032;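 active = Primary-screen hit whose thallium flux fell at least 3 control SD below untreated wells in both duplicates, with normal baseline fluorescence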;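 note: 0% = blank wells without stimulus and 100% = stimulated no-compound controls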
HEK293 Tl flux: counter-screen for Kir2.1 inhibitors: effect in parental HEK293 cells. shares compounds with KCNQ2 enhance. FluxOR thallium flux fluorescence; 0% = unstimulated blank wells. FluxOR signal as % of negative control (100 = no effect), % at 10 µM. 19% of 2,300 active;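 active = dye signal at least 3 control SD above or below untreated wells in both duplicates, raw fluorescence within 3, either direction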;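 note: percent is based on the flux ratio of peak minus minimum fluorescence over baseline F0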
CHO-K1 ctr: alters thallium flux in parental CHO-K1 cells, KCNQ2 counter-screen; shares compounds with KCNQ2 enhance; FluxOR thallium flux fluorescence; zero = vehicle mean+3SD, 100% = vehicle-minus-blank window; activity increase over 3SD of controls, % at 10 µM; 43% of 1,200 active; AID 2282;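 active = signal rise of at least 3 SD above the untreated control mean, in both duplicate wells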;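 note: counter screen of KCNQ2 potentiator hits so any rise reflects channel-independent effects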
KCNQ1 sel pot: human KCNQ1 counter-target activity of KCNQ2 potentiators; shares compounds with KCNQ2 enhance; CHO KCNQ1 stable, FluxOR thallium flux fluorescence; beyond 3SD, as % of vehicle-control signal; activation over 3SD threshold, % at 10 µM; 28% of 1,200 active;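 active = fluorescence ratio rise of at least 3 SD of vehicle wells above their mean, in both replicate wells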;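 note: 0% = vehicle mean plus 3 SD and 100% = vehicle minus unstimulated blank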
KCNQ2 pot confirm: rat KCNQ2 channel potentiator confirmation | shares compounds with KCNQ2 enhance | CHO-KCNQ2 cells, FluxOR thallium flux fluorescence | potentiation, less the hit threshold, % at 10 µM | 68% of 1,200 active | AID 2287;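 active = fluorescence ratio rising 3 SD or more over the vehicle control mean in both replicates, plus primary screen hit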;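 note: peak minus minimum thallium fluorescence divided by baseline after K/Tl stimulus; 0% = vehicle mean plus 3 SD and 100% = vehicle minus unstimulated blank difference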
Kir21 spec: tests whether KCNQ2 potentiators also affect mouse Kir2.1. activity over 3SD threshold, % at 10 µM. shares compounds with KCNQ2 enhance. 2% of 1,200 active. HEK293 Kir2.1, FluxOR thallium flux fluorescence;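 active = fluorescence ratio rise of at least 3 SD above the vehicle-control mean, seen in both replicates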;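 note: 0% = vehicle mean plus 3 SD and 100% = vehicle minus no-stimulus blank window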
KCNQ2 W236L pot: rat KCNQ2 W236L mutant potentiation by KCNQ2 potentiators. current increase over 3SD of negative controls (%), active compounds read high, % at 25 µM. shares compounds with KCNQ2 enhance. CHO KCNQ2-W236L, automated patch clamp current. 10% of 940 active;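 active = current increase at least 3 SD of the untreated controls above them in both duplicate recordings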
Starred values were filed as active, the others as inactive; i = inactive; nt = no result given; ! = a repeat was not active. This is a sample that favours compounds with a hit; in the whole collection about 1.6% have one here.

SMILES	KCNQ2 inh	KCNQ2 enhance	Kir21 conf inh	HEK293 Tl flux	others
CCC(C)(C)n1nnnc1C(c1cc2cccc(C)c2[nH]c1=O)N1CCCC1 (stereo not drawn)	i	nt	nt	nt
Cc1nc(SC(C)C(=O)c2c(N)n(C)c(=O)n(C)c2=O)c2c(C)c(C)sc2n1 (stereo not drawn)	i	1.5	nt	nt
O=C(Cc1ccccc1F)NNC(=O)c1ccncc1	i	nt	nt	nt
Cc1cc2nc3c(nc2cc1C)CCCC3	i	0.17	nt	nt
CCc1ccc2c(c1)c(N=NC1=NC(=O)CS1)c(O)n2CC	i	9.7*	i	224%*	CHO-K1 ctr=-26;KCNQ1 sel pot=-11;KCNQ2 pot confirm=28*;Kir21 spec=-20;KCNQ2 W236L pot=i
COC(=O)C(CO)NC(=O)C1CCCN1C(=O)CNC(=O)OCc1ccccc1 (stereo not drawn)	i	nt	nt	nt
COC(=O)CN(c1nc(C)cc(OC)n1)S(=O)(=O)c1ccc(C)cc1	i	2.2	nt	nt
CCC(=O)c1ccc(OCC(O)CNC(C)c2ccccc2)cc1 (stereo not drawn)	i	0.04	nt	nt
CCOc1cc(S(=O)(=O)NCCCN2CCOCC2)c(C)cc1C	i	0.78	nt	nt
C/C(=N/NC(=O)c1cc(C)[nH]n1)c1ccncc1	i	nt	nt	nt
O=c1c2ccccc2nc(-c2ccc(Cl)c(Cl)c2)n1O	i	15*	i	314%*	CHO-K1 ctr=-13;KCNQ1 sel pot=-10;KCNQ2 pot confirm=50*;Kir21 spec=-30;KCNQ2 W236L pot=i
Cc1cc(=O)c(C(=O)O)nn1-c1ccc(Cl)cc1	i	nt	nt	nt
C=CCn1c(=S)[nH]c2sc3c(c2c1=O)CCCC3	i	11*	i	298%*	CHO-K1 ctr=-4;KCNQ1 sel pot=-25;KCNQ2 pot confirm=63*;Kir21 spec=-25;KCNQ2 W236L pot=i
CSc1ccc2c(c1)C(N1CCN(C)CC1)Cc1ccccc1S2 (stereo not drawn)	-6.8*!	-6.8	40%*	i
CC(C)(C)n1nnnc1C(c1cccnc1)N(Cc1ccccc1)Cc1cccs1 (stereo not drawn)	i	nt	nt	nt
COc1ccc(N(C(=O)CNC(=O)c2cccs2)C(C(=O)NCC2CCCO2)c2ccccc2)c(OC)c1 (stereo not drawn)	i	1.1	nt	nt
O=C(/C(=C\c1ccccc1)c1nc2ccccc2[nH]1)c1ccc(Cl)cc1	i	0.99	nt	nt
CC(CCc1ccccc1)NC(=O)Cc1ccccc1 (stereo not drawn)	i	nt	nt	nt
CC(C)CC(=O)/C=C/n1c(=S)oc2ccccc21	i	0.78	nt	nt
O=C(NCc1ccc(F)cc1)Nc1ccc(Cl)cc1	i	1.4	nt	nt
COc1cc(/C=C/C(=O)NC(C)C2CC3CCC2C3)cc(OC)c1OC (stereo not drawn)	i	1.1	nt	nt
CC(NC(=O)CCNC(=O)c1ccc(Br)cc1)c1ccc(-n2ccnc2)cc1 (stereo not drawn)	i	1.4	nt	nt
COc1cc2c(cc1OC)CN(C(=O)c1oc3ccccc3c1C)CC2	i	nt	nt	nt
CCOc1ccc2nc(COC(=O)c3ccncc3)c(C(=O)c3ccccc3)[n+]([O-])c2c1	i	nt	nt	nt
CCc1cccc(CC)c1NC(=O)c1cccc(NC(=O)c2ccccc2)c1	i	nt	nt	nt
SMILES	KCNQ2 inh	KCNQ2 enhance	Kir21 conf inh	HEK293 Tl flux	others
COc1ccc(NC(=O)c2c(-c3ccccc3)noc2C)c(OC)c1	i	nt	nt	nt
Cc1ccc(Oc2ccccc2NC(=O)CN2C(=O)NC3(CCCC3)C2=O)cc1	i	6.3*	i	i	CHO-K1 ctr=26*;KCNQ1 sel pot=22*;KCNQ2 pot confirm=13*;Kir21 spec=-36;KCNQ2 W236L pot=i
O=C(c1ccc(Cl)cc1)C1CCN(Cc2ccccc2)CC1	i	nt	20%*	i
CN(C(=O)COn1nnc2ccc(S(=O)(=O)N3CCOCC3)cc21)c1ccccc1	i	0.23	nt	nt
CCOCCCNc1ncnc2c1[nH]c1ccccc12	i	1.5	nt	nt
CCSc1nnc(NC(=O)CC(C)C)s1	i	0.43	i	i
O=C(CSc1nnnn1-c1cccc2c1CCCC2)N1CCCCC1	i	6.2*	70%*	i	CHO-K1 ctr=69*;KCNQ1 sel pot=-20;KCNQ2 pot confirm=-7;Kir21 spec=-66
CC(=O)Nc1ccc(S(=O)(=O)NC2CC(=O)N(c3ccc4c(c3)OCCO4)C2)cc1 (stereo not drawn)	i	0.13	nt	nt
CCCCn1c(N)c(N(CCOC)C(=O)COC(=O)C(C)(C)Oc2ccc(Cl)cc2)c(=O)[nH]c1=O	i	nt	nt	nt
CCOC(=O)c1c(-c2ccccc2)c2cc(OC)ccc2n1CCCN(C)C	i	nt	36%*	i
O=C(NC(Cc1ccccc1)C(=O)N1CCCCCC1)c1ccccc1 (stereo not drawn)	i	nt	nt	nt
CN(C(=O)c1ccccc1-c1ncc[nH]1)C1CCCN(Cc2ccccc2F)C1 (stereo not drawn)	i	0.02	nt	nt
CC(C)n1c(O)c(N=Nc2ccc(Cl)c(C(=O)O)c2)c2ccccc21	i	7.5*	i	i	CHO-K1 ctr=78*;KCNQ1 sel pot=29*;KCNQ2 pot confirm=23*;Kir21 spec=-32;KCNQ2 W236L pot=50%*
CC(C)C[C@H](N)c1nnc(S(=O)(=O)Cc2cccc(F)c2)o1	i	nt	72%*	i
OCOCCCn1c(C2CCCN2c2nc(-c3ccc(F)cc3)cs2)nc2cc(Cl)c(N3CCCCC3)cc21 (stereo not drawn)	i	6.9*	i	i	CHO-K1 ctr=58*;KCNQ1 sel pot=-18;KCNQ2 pot confirm=-4;Kir21 spec=-24
C=C(C)CNC(=S)N/N=C/C1=CCC2CC1C2(C)C (stereo not drawn)	i	1.4	nt	nt
O=C(COC(=O)C1CCC(=O)N1)Nc1ccc(Oc2ccccc2)cc1 (stereo not drawn)	i	7.6*	i	i	CHO-K1 ctr=2.8*;KCNQ1 sel pot=-28;KCNQ2 pot confirm=-13;Kir21 spec=-31
O=C(CCCN1CCC(O)(c2ccc(Cl)cc2)CC1)c1ccc(F)cc1	i	nt	34%*	i
Cc1cc(C)c(C)c(OCCCCN(C)Cc2ccccc2)c1	i	nt	26%*	i
Cc1cc(C)c(C)c(N=Nc2nc3ccccc3n2C)c1C	i	nt	nt	nt
O=C(NC(=S)N(CCCCO)C1CCCCC1)c1sc2ccccc2c1Cl	i	17*	i	i	CHO-K1 ctr=30*;KCNQ1 sel pot=28*;KCNQ2 pot confirm=56*;Kir21 spec=-8;KCNQ2 W236L pot=i
CC1(C)OC(C(O)(c2ccccc2)c2ccccc2)[C@@H](C(O)(c2ccccc2)c2ccccc2)O1 (stereo partly drawn)	i	nt	nt	nt
